Compounds with a hit are over-represented: about 4.8% of the library has one in this group of screens.
D3 antag – blocks the human D3 dopamine receptor; P35462; D3R cells, DiscoveRx beta-arrestin luminescence, antagonist mode; active compounds read low; max response, negative = inhibition, %; hit rate 2.5% among 360,000; AID 652054; in the data active = max response below about -50%; inconclusive = no clear call, values can overlap the other calls
Target sequence (P35462 whole entry, looked up): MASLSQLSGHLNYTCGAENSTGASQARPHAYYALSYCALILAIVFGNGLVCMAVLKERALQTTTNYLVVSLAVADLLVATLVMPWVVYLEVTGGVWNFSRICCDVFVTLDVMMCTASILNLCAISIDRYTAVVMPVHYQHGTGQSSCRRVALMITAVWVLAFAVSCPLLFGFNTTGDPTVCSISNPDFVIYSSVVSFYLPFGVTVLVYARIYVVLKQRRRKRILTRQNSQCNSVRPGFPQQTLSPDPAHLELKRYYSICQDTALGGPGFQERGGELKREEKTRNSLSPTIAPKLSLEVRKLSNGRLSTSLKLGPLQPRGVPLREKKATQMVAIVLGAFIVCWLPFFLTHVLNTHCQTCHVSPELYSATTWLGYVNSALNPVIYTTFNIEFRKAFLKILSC
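Cells expressing the human receptor were seeded at 1500 cells/well, incubated overnight at 37 degrees C in 5% CO2, then exposed to library compounds with dopamine controls for 90 minutes at 37 degrees C before luminescent detection.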
D3 ag – activates the human D3 dopamine receptor | P35462 | D3R DiscoveRx beta-arrestin cells, luminescence, 90 min | max activation, % | hit rate 0.58% among 410,000 | AID 652048; in the data active = max activation above about 30%
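Agonist-mode cell screen: cells plated at 1500/well and incubated overnight at 37 °C, then exposed to library compounds for 90 min at 37 °C. Detection reagent was added for 30–60 min at room temperature, and luminescence was read.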
HepG2 tox – kills HepG2 cells in TGF-b inhibitor counter-screen; HepG2 CAGA-GFP viability, ATP luminescence, 18 h; Potency, µM (titrated, usually from 46.1 µM), actives largely listed as cytotoxic; hit rate 0.76% among 410,000; AID 588856
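CellTiter-Glo luminescence gave cytotoxicity after 18 hours at 37 degrees C. The cells were HepG2 CAGA-GFP in 1% FBS DMEM, stimulated with 500 pg/mL TGF-beta after compound addition. %Activity was normalised to no-cell wells (complete cell-killing) and DMSO (no toxicity), and curves were fitted and classified.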
ATXN2 expr inh – reduces ATXN2 reporter expression in HEK-293 cells | HEK-293 ATXN2-luciferase reporter, luminescence, 24 h | Potency, µM (top dose mostly 57 µM), actives largely listed as inhibitors | hit rate 0.72% among 360,000; note: nearly all actives have a fitted effect of over 55% in size
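qHTS (up to 57 uM final) was run with 24 h compound exposure of reporter cells at 37 °C. Each well was multiplexed: SteadyGlo luminescence measured ATXN2-luciferase expression after a fluorogenic Gly-Phe-AFC viability readout (25 uM final).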
S2 tox – viability counter-screen for ATXN expression inhibitors. hit rate 0.49% among 400,000. Potency, µM (highest dose often 56.7 µM), most hits filed as cytotoxic. S2 cells (HEK-293 line with an ATXN2-luciferase reporter) viability, CellTiter-Fluor protease fluorescence, 24 h. AID 651635; note: nearly all actives have a fitted effect of over 40% in size
TGFb inhibitor – inhibitors of TGF-b signaling; AID 588855; hit rate 1.2% among 410,000; HepG2 CAGA-GFP TGF-b/SMAD3 reporter, GFP fluorescence, 18 h; TGF-beta stimulated, 500 pg/mL final; Potency, µM (doses to about 46.1 µM), most hits filed as inhibitors; note: nearly all actives have a fitted effect of over 65% in size
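HEPG2 CAGA-GFP cells (1000/well, DMEM with 1% FBS) were pre-incubated 2 h at 37 degrees C, given compound by pin tool, then stimulated with TGF-beta at 500 pg/mL final for 18 h before per-cell GFP fluorescence imaging.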
A number is an active result; ! = not active in a repeat. Unless noted, calls come from the whole dose curve; as a rule, active = well fitted curve in the direction sought with a large enough effect; inconclusive = small, poorly fitted or top-dose-only effect, or another doubt; inactive = no such curve, though single readings can be large; an effect the other way counts as inactive or inconclusive.

What do the screens show for `COc1cccc(NC(=S)NC(=O)/C=C/c2ccc(F)cc2)c1`?
D3 antag: inactive; D3 ag: inactive; HepG2 tox: inactive; ATXN2 expr inh: inactive; S2 tox: inactive; TGFb inhibitor: inactive

How did N#CC1=C(N)C(C#N)(C#N)C(c2cccnc2)C2CN(C(=O)OCc3ccccc3)CC=C12 (stereo not given) do in these assays?
D3 antag: -74; D3 ag: inactive; HepG2 tox: inactive; ATXN2 expr inh: inactive; S2 tox: inactive; TGFb inhibitor: inconclusive

How did CCn1c2ccccc2c2cc(NC(=O)COC(=O)c3cccc(S(=O)(=O)NC)c3)ccc21 do in these assays?
D3 antag: inactive; D3 ag: inactive; HepG2 tox: inactive; ATXN2 expr inh: 16µM; S2 tox: inactive; TGFb inhibitor: inactive

Results for CSc1nc2sc3c(c2c(=O)n1Cc1ccccc1)CCC(C(C)(C)C)C3 (stereo not given) ?
D3 ag: inactive; HepG2 tox: inactive; ATXN2 expr inh: inactive; S2 tox: inactive; TGFb inhibitor: inactive

Results for Cc1ccc(C(=O)CCC(=O)OCc2nnc(-c3ccccc3)o2)cc1 ?
D3 antag: -60; D3 ag: inactive; HepG2 tox: inactive; ATXN2 expr inh: inactive; S2 tox: inactive; TGFb inhibitor: inactive

How did C/C(=N\NC(=O)C1(C)CC1(Br)Br)c1cccc(NC(=O)c2ccc(C)o2)c1 (stereo not given) do in these assays?
D3 antag: inactive; D3 ag: 37; HepG2 tox: inactive; ATXN2 expr inh: inconclusive; TGFb inhibitor: inactive

How did Cc1onc(-c2ccccc2)c1C(=O)N1CCN(C(=O)c2ccco2)CC1 do in these assays?
D3 antag: -125; D3 ag: inactive; HepG2 tox: inactive; ATXN2 expr inh: inactive; S2 tox: inactive; TGFb inhibitor: inactive

How did Cn1c(-c2ccc(F)cc2)cnc1NCc1ccc(F)cc1 do in these assays?
D3 antag: inconclusive; D3 ag: inactive; HepG2 tox: inactive; ATXN2 expr inh: inactive; S2 tox: inactive; TGFb inhibitor: inactive

How did CC1CCN(c2oc(-c3ccc(OCc4ccccc4Cl)cc3)nc2C#N)CC1 do in these assays?
HepG2 tox: inactive; TGFb inhibitor: inactive

Results for COc1cc(-c2cc(C)c3cccc(OC)c3n2)cc2c1OCCN(C(=O)CCn1nc(C)cc1C)C2 ?
S2 tox: inactive

Results for Oc1ccccc1C1CC(c2cccs2)=NC(c2ccc(Cl)cc2)N1 (stereo not given) ?
D3 antag: inactive; D3 ag: inactive; HepG2 tox: inactive; ATXN2 expr inh: inconclusive; S2 tox: inconclusive; TGFb inhibitor: 20µM

Results for Cc1c(OCC(=O)NCC(O)c2ccccc2)ccc2c(-c3ccccc3)cc(=O)oc12 (stereo not given) ?
D3 antag: inactive; D3 ag: 32.8; HepG2 tox: inactive; ATXN2 expr inh: inactive; S2 tox: inactive; TGFb inhibitor: inactive

How did Cc1nnc(N=c2ssnc2Cl)o1 do in these assays?
D3 antag: -82.5; D3 ag: inactive; HepG2 tox: inactive; ATXN2 expr inh: inconclusive; S2 tox: inconclusive; TGFb inhibitor: 2.51µM

What do the screens show for `CN(C)CCN(C(=O)c1ccc2ccccc2c1)c1nc2ccc(Br)cc2s1`?
D3 antag: -55; D3 ag: inactive; HepG2 tox: inactive; S2 tox: inactive; TGFb inhibitor: inactive

Results for CCCOc1ccc(F)cc1-c1cc(C(=O)NCc2cc(C(F)(F)F)cc(C(F)(F)F)c2)[nH]n1 ?
D3 antag: inactive; D3 ag: inactive; HepG2 tox: inactive; ATXN2 expr inh: inactive; S2 tox: inactive; TGFb inhibitor: inactive

What do the screens show for `CN(Cc1cnc2ccccn12)C(=O)c1cc(NC(=O)c2ccccc2)cc2ncn(C3CCCC3)c12`?
S2 tox: inactive

Results for COc1cc(OC)c2nc(-c3cc4c(c(OC)c3)OCCN(C(=O)C(C)c3n[nH]c(=O)c5ccccc35)C4)cc(C)c2c1 (stereo not given) ?
S2 tox: inactive

How did CC(=O)c1cc(-c2ccc(F)cc2)n(CCC(=O)NC2CCCCC2)c1C do in these assays?
D3 ag: inactive; HepG2 tox: inactive; TGFb inhibitor: inconclusive

What do the screens show for `COC(=O)c1ccc(CN2C(=O)NC3(CCC(C)CC3)C2=O)o1` (stereo not given)?
D3 antag: -65; D3 ag: inactive; HepG2 tox: inactive; ATXN2 expr inh: inactive; S2 tox: inactive; TGFb inhibitor: inactive

What do the screens show for `O=S(=O)(Nc1cccc2cccnc12)c1ccc2ccccc2c1`?
HepG2 tox: inactive; TGFb inhibitor: inconclusive

What do the screens show for `C[N+]1(CC(=O)c2ccc(Br)cc2)CCOCC1`?
HepG2 tox: inactive; TGFb inhibitor: inactive

How did OC(COc1ccc(Br)cc1)CN1CCN(c2ccccc2)CC1 (stereo not given) do in these assays?
D3 antag: -51.5; D3 ag: inactive; HepG2 tox: inactive; ATXN2 expr inh: inactive; S2 tox: inactive; TGFb inhibitor: inactive

Results for Cn1c(N)c(C(=O)/C=C/c2ccccc2)c(=O)[nH]c1=O ?
D3 antag: inactive; D3 ag: inactive; HepG2 tox: inactive; ATXN2 expr inh: inactive; S2 tox: inactive; TGFb inhibitor: inactive

What do the screens show for `Cc1ccc(C(=O)CCS(=O)(=O)c2ccc(F)cc2)cc1`?
D3 antag: inactive; D3 ag: inactive; HepG2 tox: 13µM; ATXN2 expr inh: inactive; S2 tox: inactive; TGFb inhibitor: 16µM

Results for N#C/C(=C/c1ccc(N2CCOCC2)o1)c1nc2ccccc2[nH]1 ?
D3 antag: inactive; D3 ag: inactive; HepG2 tox: inactive; ATXN2 expr inh: inactive; S2 tox: inconclusive; TGFb inhibitor: inactive

Results for COc1ccc(OC)c(S(=O)(=O)N2CCC(c3ccncc3)CC2)c1 ?
D3 ag: inactive; HepG2 tox: inactive; ATXN2 expr inh: inactive; S2 tox: inactive; TGFb inhibitor: inactive

What do the screens show for `COc1ccccc1NC(=O)N1CCN(c2ccc3nnc(-c4ccc(F)cc4)n3n2)CC1`?
D3 antag: inactive; D3 ag: inactive; HepG2 tox: inactive; ATXN2 expr inh: 18µM!; TGFb inhibitor: inconclusive

Results for CCc1ccc2c(c1)c(N=NC1=NC(=O)CS1)c(O)n2CC ?
D3 antag: -88; D3 ag: inactive; HepG2 tox: inactive; ATXN2 expr inh: inactive; S2 tox: inactive; TGFb inhibitor: inconclusive

How did CCc1ccc(NC(=S)NC2CC3CCC(C2)N3Cc2ccco2)cc1 (stereo not given) do in these assays?
D3 antag: inconclusive; D3 ag: inactive; HepG2 tox: inactive; ATXN2 expr inh: inactive; S2 tox: inactive; TGFb inhibitor: inactive

What do the screens show for `S=C(NCCN(C1CCCCC1)C1CCCC1)Nc1cccc(Cl)c1`?
D3 antag: -102; D3 ag: inactive; HepG2 tox: inactive; ATXN2 expr inh: inconclusive; S2 tox: inconclusive; TGFb inhibitor: inconclusive

How did Cc1ccc(C(=O)Nc2cccc(C(=O)NCc3ccccc3)c2)o1 do in these assays?
D3 antag: inactive; D3 ag: inactive; HepG2 tox: inactive; ATXN2 expr inh: inactive; S2 tox: inactive; TGFb inhibitor: inactive
